Results on 14 compounds are retold here after the supplement of paper PMC6897291.

Where a name gives a salt, the structure may show the parent alone.

This assay concerns RIVA. The experiment in a line: growth inhibition by drug alone (1 - RLU/untreated control) (fraction); higher = stronger inhibition. As to conditions: 10 nM; time (day): 4; 177Lu-lilotomab satetraxetan 0 ug/ml. The method in brief:
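With or without 18 h pretreatment by a radiolabelled anti-CD37 antibody conjugate (~600 MBq/mg; 0.5 µg/ml RIVA, 1 µg/ml U-2932), RIVA and U-2932 cells were washed and plated at 3,000 cells/well. Pre-printed compound doses were 10/100 nM for RIVA and 10/1,000 nM for U-2932. Growth inhibition uses RealTime-Glo RLU relative to the untreated no-drug wells. The calculation is 1 − RLU/mean of 48 such wells per plate, with reads daily from day 3 after 1 h at 37°C.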
In the case of `CCc1c2c(nc3ccc(OC(=O)N4CCC(N5CCCCC5)CC4)cc13)-c1cc3c(c(=O)n1C2)COC(=O)[C@]3(O)CC` [Irinotecan HCl Trihydrate (Campto)], the “growth inhibition by drug alone” value was -0.159.

On to `S=C(NCc1ccc2c(c1)OCO2)N1CCN(c2ncnc3c2oc2ccccc23)CC1` [Amuvatinib (MP-470)], for which the “growth inhibition by drug alone” value is 0.0587.

Consider `COc1ccc2c3n(c(=NC(=O)c4cccnc4)nc2c1OC)CCN3`, for which the “growth inhibition by drug alone” value turned out to be 0.0605.

Take `C#Cc1cccc(Nc2ncnc3cc(OCCOC)c(OCCOC)cc23)c1` [Erlotinib HCl]: the “growth inhibition by drug alone” value amounted to 0.233.

On to `Cc1ccc(-c2cc(C(F)(F)F)nn2-c2ccc(S(N)(=O)=O)cc2)cc1` [Celecoxib], for which the “growth inhibition by drug alone” value is -0.129.

As for `N#CC[C@H](C1CCCC1)n1cc(-c2ncnc3[nH]ccc23)cn1`, the “growth inhibition by drug alone” value was -0.0212.

As to `CCc1cncnc1N1CCN(Cc2nc3ccc(C(F)(F)F)cc3[nH]2)CC1`, the “growth inhibition by drug alone” value is -0.0231.

Take `CCN(CC)C(=S)SSC(=S)N(CC)CC` [Disulfiram (Antabuse)]: the “growth inhibition by drug alone” value is -0.1.

On to `CC(C)[C@H](C(=O)Nc1ccc(C(=O)NO)cc1)c1ccccc1`, for which the “growth inhibition by drug alone” value is -0.0463.

Turning to `CC(=O)O[C@]1(C(C)=O)CC[C@H]2[C@@H]3C=C(C)C4=CC(=O)CC[C@]4(C)[C@H]3CC[C@@]21C` [Megestrol Acetate], the “growth inhibition by drug alone” value is -0.0102.

Consider `COc1cc2ncnc(Nc3cccc(Br)c3)c2cc1OC`, for which the “growth inhibition by drug alone” value came out at 0.0203.

Consider `N#Cc1ccc(C(c2ccc(C#N)cc2)n2cncn2)cc1` [Letrozole], for which the “growth inhibition by drug alone” value is -0.245.

`CC(=O)c1c(C)c2cnc(Nc3ccc(N4CCNCC4)cn3)nc2n(C2CCCC2)c1=O`: the “growth inhibition by drug alone” value is -0.0722.

Take `COc1cccc2c1C(=O)c1c(O)c3c(c(O)c1C2=O)C[C@@](O)(C(=O)CO)C[C@@H]3O[C@H]1C[C@H](N)[C@H](O)[C@H](C)O1` [Doxorubicin (Adriamycin)]: the “growth inhibition by drug alone” value came to 0.324.
